Assay outcomes deposited in PubChem BioAssay by several laboratories.
The list is not random: actives were taken first. Their share in the collection is about 3.2%.
TMEM16A inh: inhibitors of mouse TMEM16A calcium-activated chloride channel; normalized B-score (activity score, 25-100; higher = stronger inhibition) at 10 µM; HEK293 TMEM16A/YFP iodide influx fluorescence, ionomycin; 310,000 compounds, 1.2% hits; Q8BHY3; AID 588511;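 active means ratio plate-corrected score three or more library SD toward inhibition, starting fluorescence score within five deviations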;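 further: score derived from kinetic fluorescence span divided by baseline fluorescence per well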
Target sequence (Q8BHY3 whole entry, looked up): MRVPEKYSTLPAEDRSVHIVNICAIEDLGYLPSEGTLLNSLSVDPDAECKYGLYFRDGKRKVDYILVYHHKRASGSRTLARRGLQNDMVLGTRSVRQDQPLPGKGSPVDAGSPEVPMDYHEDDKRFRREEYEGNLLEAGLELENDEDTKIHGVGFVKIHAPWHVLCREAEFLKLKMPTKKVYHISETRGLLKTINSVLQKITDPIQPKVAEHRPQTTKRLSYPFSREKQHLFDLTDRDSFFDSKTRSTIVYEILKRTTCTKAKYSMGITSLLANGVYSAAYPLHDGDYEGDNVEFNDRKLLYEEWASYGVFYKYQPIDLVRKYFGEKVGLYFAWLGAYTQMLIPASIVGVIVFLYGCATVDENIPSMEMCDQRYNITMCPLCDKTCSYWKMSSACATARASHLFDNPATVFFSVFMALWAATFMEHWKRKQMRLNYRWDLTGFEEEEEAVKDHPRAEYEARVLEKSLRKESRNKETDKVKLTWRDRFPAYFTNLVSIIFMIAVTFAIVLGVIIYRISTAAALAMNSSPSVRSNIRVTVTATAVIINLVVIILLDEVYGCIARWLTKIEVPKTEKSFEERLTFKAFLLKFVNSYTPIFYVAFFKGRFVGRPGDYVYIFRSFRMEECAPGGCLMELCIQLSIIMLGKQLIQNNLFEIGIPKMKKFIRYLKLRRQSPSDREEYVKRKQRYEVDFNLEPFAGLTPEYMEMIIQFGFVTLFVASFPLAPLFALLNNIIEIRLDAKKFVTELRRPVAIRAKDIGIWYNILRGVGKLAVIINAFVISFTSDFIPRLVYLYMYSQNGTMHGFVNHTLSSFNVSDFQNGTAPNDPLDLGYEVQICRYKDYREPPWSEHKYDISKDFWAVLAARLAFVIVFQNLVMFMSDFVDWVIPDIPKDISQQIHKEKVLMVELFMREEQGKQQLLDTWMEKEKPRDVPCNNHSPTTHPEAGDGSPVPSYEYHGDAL
ANO1 activ: activators or potentiators of mouse TMEM16A chloride channel; Q8BHY3; HEK293 TMEM16A/YFP-H148Q/I152L, iodide quench fluorescence; hits give low values; B-score at 10 µM; 340,000 compounds, 0.3% hits; AID 623877;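 active means fluorescence-ratio B-score plate-corrected deviation score at least 3 library SD below zero, with starting fluorescence score within 5 deviations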;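 further: channel opened by trigger with iodide after compound preincubation; score built on the fluorescence ratio of max minus min over baseline; more negative score means more quench and so TMEM16A activation or potentiation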
Kir21 inh: Kir2.1 (mouse) channel inhibition. P35561. HEK293-Kir2.1, FluxOR thallium flux fluorescence; hits give low values. B-score at 10 µM. 310,000 compounds, 0.85% hits;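 active means fluorescence ratio B-score at or below minus 3 SD of library scores, with starting-brightness B-score within 2 SD, cut at about -4.2 in these data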;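 further: channel flux triggered by added potassium and thallium sulfate stimulus; B-score of peak minus minimum fluorescence over baseline after thallium stimulus; more negative B-score means stronger Kir2.1 block with less thallium influx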
Rce1 inh: blocks yeast Ras-converting enzyme | calls only | yeast membranes, quenched prenylated peptide cleavage fluorescence | AID 2563 | 290,000 compounds, 0.27% hits;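 active means fall in fluorescence gain of 50% or more versus controls, with final raw signal at or below 3038400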;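 further: plate controls were neutral control wells for no effect and wells lacking membranes for full effect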
CHT allo act: allosterically activates the human high affinity choline transporter; Q9GZV3; B-score at 10 µM; CHT-expressing cells, membrane potential dye, choline EC20; hits give high values; LV-AA mutant CHT in HEK293 cells; 310,000 compounds, 0.49% hits;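 active means initial fluorescence not abnormally high and integrated response B-score, plate-corrected, over 3 SD above library mean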
CHT inh: inhibits the human high affinity choline transporter | Q9GZV3 | CHT-expressing cells, membrane potential dye, choline response; hits give low values | B-score at 10 µM | 310,000 compounds, 0.86% hits;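 active means B-score over 3 SD under the library average, and starting fluorescence ratio not unusually high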;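 further: choline stimulus applied at its EC90 after an EC20 pre-addition; B-score computed on integrated fluorescence ratio after choline addition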
TMEM16A reconf: reconfirmed blocker of mouse TMEM16A calcium-activated chloride channel; 2,300 compounds, 39% hits; shares compounds with TMEM16A inh; AID 652189; inhibition, % at 10 µM; HEK293 TMEM16A/YFP-H148Q, iodide quench fluorescence; ionomycin added to raise cell calcium;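 active means mean duplicate percent inhibition, scaled so buffer wells are 0 and the reference blocker 100, over three buffer SD above buffer mean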
HEK293 Ca mobil: alters calcium mobilization in TMEM16A HEK293 cells, counter-screen; TMEM16A/YFP HEK293, Fluo4 calcium mobilization; 2,300 compounds, 2% hits; calcium response (% of ionomycin), % at 10 µM; shares compounds with TMEM16A inh;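 active means duplicate-averaged calcium signal over 20% of the ionomycin maximum, relative to buffer baseline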;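 further: each well's signal is peak minus trough fluorescence divided by its pre-addition baseline; 0% = buffer wells and 100% = ionomycin wells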
YFP-HEK293 quench: parental YFP-HEK293 iodide quench counter-screen activity; shares compounds with TMEM16A inh; YFP ratio F(max-min)/F0 at 10 µM; 2,300 tested, under 10 active; ionomycin;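 active means yellow fluorescent protein signal ratio exceeding the buffer control mean by over 5 SD of those controls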;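 further: ratio is mean of duplicate wells from kinetic YFP trace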
ClC-1 rat inh: blocks the rat ClC-1 voltage-dependent chloride channel | CHO ClC-1-YFP, iodide influx fluorescence quench; iodide control reads 0, buffer control 100 | ratio percent, % at 10 µM | shares compounds with TMEM16A inh | 2,300 tested, under 10 active;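 active means duplicate-mean ratio percent above the mean of iodide-only control wells, which defines zero, plus 5 of their SD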;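 further: higher percent means stronger block of ClC-1 iodide influx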
Active calls of the source: *.

How did Cc1ccc(NC(=O)c2ccc3c(c2)OCCO3)cc1S(=O)(=O)Nc1cccc(Cl)c1 do in these assays?
TMEM16A inh: 100*; ANO1 activ: inactive; Kir21 inh: 0; Rce1 inh: inactive; CHT allo act: inactive; CHT inh: inactive; TMEM16A reconf: inactive; HEK293 Ca mobil: inactive; YFP-HEK293 quench: -1.3; ClC-1 rat inh: -3

Results for Clc1ccccc1CSC1=NCCCN1 ?
TMEM16A inh: 100*; ANO1 activ: inactive; Kir21 inh: 1; Rce1 inh: inactive; CHT allo act: inactive; CHT inh: inactive; TMEM16A reconf: inactive; HEK293 Ca mobil: inactive; YFP-HEK293 quench: -1.1; ClC-1 rat inh: -11

What do the screens show for `Cc1[nH][nH]c(=O)c1C(c1ccc(-c2ccc(C(=O)O)cc2)o1)c1c(C)[nH][nH]c1=O`?
ANO1 activ: inactive

Results for CCOc1ccccc1CNS(=O)(=O)c1ccc2c(c1)oc(=O)n2C ?
TMEM16A inh: inactive; ANO1 activ: inactive; Kir21 inh: -2.2; Rce1 inh: inactive; CHT allo act: inactive; CHT inh: inactive

How did CC(OC(=O)c1ccc(NC(=O)CC#N)cc1)C(=O)Nc1nc(-c2ccccc2)cs1 (configuration not stated) do in these assays?
TMEM16A inh: 100*; ANO1 activ: inactive; Kir21 inh: -0.46; Rce1 inh: inactive; CHT allo act: inactive; CHT inh: inactive; TMEM16A reconf: 22%*; HEK293 Ca mobil: inactive; YFP-HEK293 quench: -0.8; ClC-1 rat inh: -4

How did N#Cc1c(C(F)(F)F)cc(-c2ccccc2)[nH]c1=O do in these assays?
TMEM16A inh: inactive; ANO1 activ: inactive; Kir21 inh: -0.73; Rce1 inh: inactive; CHT allo act: inactive; CHT inh: inactive

What do the screens show for `O=C(Nc1ccncc1)c1ccc(Cl)c(S(=O)(=O)N2CCc3ccccc32)c1`?
TMEM16A inh: 25*; ANO1 activ: inactive; Kir21 inh: -0.83; Rce1 inh: inactive; CHT allo act: inactive; CHT inh: inactive; TMEM16A reconf: 32%*; HEK293 Ca mobil: inactive; YFP-HEK293 quench: -1.1; ClC-1 rat inh: -30

Results for CCC(=O)Oc1ccc(C2NC(=O)c3ccccc3O2)cc1OC (configuration not stated) ?
TMEM16A inh: inactive; ANO1 activ: inactive; Kir21 inh: 0.95; Rce1 inh: inactive; CHT allo act: inactive; CHT inh: inactive

How did Cc1cc(Cl)c(S(=O)(=O)N2CCCCCC2)cc1OCC(=O)NC1CCCCC1 do in these assays?
TMEM16A inh: 100*; ANO1 activ: inactive; Kir21 inh: -1.9; Rce1 inh: inactive; CHT allo act: inactive; CHT inh: inactive; TMEM16A reconf: 24%*; HEK293 Ca mobil: inactive; YFP-HEK293 quench: -1.1; ClC-1 rat inh: -16

What do the screens show for `COc1ccc(COC(=O)c2ccc(Cl)c(S(=O)(=O)N3CC(C)OC(C)C3)c2)cc1` (configuration not stated)?
TMEM16A inh: 25*; ANO1 activ: inactive; Kir21 inh: 1.1; Rce1 inh: inactive; CHT allo act: inactive; CHT inh: inactive; TMEM16A reconf: 16%*; HEK293 Ca mobil: inactive; YFP-HEK293 quench: -1; ClC-1 rat inh: -7

What do the screens show for `CCOc1ccc(S(=O)(=O)n2nc(C)cc2C)cc1`?
TMEM16A inh: inactive; ANO1 activ: inactive; Kir21 inh: 0.73; Rce1 inh: inactive; CHT allo act: inactive; CHT inh: inactive

What do the screens show for `Cc1cc(C(=O)CSc2nnc(-c3ccco3)o2)c(C)n1Cc1ccco1`?
TMEM16A inh: inactive; ANO1 activ: inactive; Kir21 inh: 0.63; Rce1 inh: inactive; CHT allo act: inactive; CHT inh: inactive; TMEM16A reconf: inactive; HEK293 Ca mobil: inactive; YFP-HEK293 quench: -0.99; ClC-1 rat inh: -14

Results for O=C(Cc1ccc(Cl)cc1Cl)OCC(=O)N1CCN(C(=O)c2ccco2)CC1 ?
TMEM16A inh: inactive; ANO1 activ: inactive; Kir21 inh: 1.3; CHT allo act: inactive; CHT inh: inactive

Results for Cn1c(=O)c2sccc2n2c(CCCC(=O)NCc3ccc(F)cc3)nnc12 ?
TMEM16A inh: inactive; ANO1 activ: inactive; Kir21 inh: -1.2; Rce1 inh: inactive; CHT allo act: inactive; CHT inh: inactive

How did Cc1ccc(NC(=O)CC2=NC(=O)C(CC(=O)Nc3ccccc3F)S2)cc1 (configuration not stated) do in these assays?
TMEM16A inh: inactive; ANO1 activ: inactive; Kir21 inh: -0.73; Rce1 inh: inactive; CHT allo act: inactive; CHT inh: inactive; TMEM16A reconf: inactive; HEK293 Ca mobil: inactive; YFP-HEK293 quench: -1; ClC-1 rat inh: 1

What do the screens show for `CN(Cc1cccc(F)c1)C(=O)CNS(=O)(=O)c1ccc2ccccc2c1`?
TMEM16A inh: inactive; ANO1 activ: inactive; Kir21 inh: -0.42; Rce1 inh: inactive; CHT allo act: inactive; CHT inh: inactive

How did O=C(Nc1cccc(C(F)(F)F)c1)Nn1cnnc1 do in these assays?
TMEM16A inh: inactive; ANO1 activ: inactive; Kir21 inh: -0.19; Rce1 inh: inactive; CHT allo act: inactive; CHT inh: inactive

What do the screens show for `Cc1cccc(NC(=O)/C(C#N)=C\c2cccnc2)c1`?
TMEM16A inh: 25*; ANO1 activ: inactive; Kir21 inh: -2.6; Rce1 inh: inactive; CHT allo act: inactive; CHT inh: inactive; TMEM16A reconf: 28%*; HEK293 Ca mobil: inactive; YFP-HEK293 quench: -0.98; ClC-1 rat inh: -12

What do the screens show for `C(=C\c1ccccc1)/CN1CCN(c2ncnc3c2oc2ccccc23)CC1`?
TMEM16A inh: 100*; ANO1 activ: inactive; Kir21 inh: 1.3; Rce1 inh: inactive; CHT allo act: inactive; CHT inh: inactive; TMEM16A reconf: 34%*; HEK293 Ca mobil: inactive; YFP-HEK293 quench: -1; ClC-1 rat inh: -22

What do the screens show for `CC(C)Cn1c(Cc2ccccc2)n[nH]c1=S`?
TMEM16A inh: 100*; ANO1 activ: inactive; Kir21 inh: 0.62; Rce1 inh: inactive; CHT allo act: inactive; CHT inh: inactive; TMEM16A reconf: inactive; HEK293 Ca mobil: inactive; YFP-HEK293 quench: -1.2; ClC-1 rat inh: -4
